Source: PubChem BioAssay
Rab9 promoter act = Rab9 promoter activation. AID 485297. Huh7 Rab9 promoter-luciferase reporter, luminescence, 24 h. Potency, µM (highest dose often 9.22 µM), actives largely listed as activators. 2.8% of 320,000 active; note: nearly all actives have a fitted effect of over 60% in size
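Huh7 cells stably carrying Rab9 promoter–luciferase reporter, plated 1500 cells/well, compound added after 2 h and incubated 24 h at 37 °C; luciferase luminescence then read after 10 min with detection reagent.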
FLuc modulator = counter-screen for miR-21 project: firefly luciferase inhibitors or activators; P08659; purified FLuc, Km substrates, luminescence inhibition; Potency, µM (titrated, usually from 57.5 µM), usual class: inhibitors; 6.9% of 360,000 active; AID 588342; note: nearly all actives have a fitted effect of over 55% in size
Target sequence (P08659 whole entry, looked up): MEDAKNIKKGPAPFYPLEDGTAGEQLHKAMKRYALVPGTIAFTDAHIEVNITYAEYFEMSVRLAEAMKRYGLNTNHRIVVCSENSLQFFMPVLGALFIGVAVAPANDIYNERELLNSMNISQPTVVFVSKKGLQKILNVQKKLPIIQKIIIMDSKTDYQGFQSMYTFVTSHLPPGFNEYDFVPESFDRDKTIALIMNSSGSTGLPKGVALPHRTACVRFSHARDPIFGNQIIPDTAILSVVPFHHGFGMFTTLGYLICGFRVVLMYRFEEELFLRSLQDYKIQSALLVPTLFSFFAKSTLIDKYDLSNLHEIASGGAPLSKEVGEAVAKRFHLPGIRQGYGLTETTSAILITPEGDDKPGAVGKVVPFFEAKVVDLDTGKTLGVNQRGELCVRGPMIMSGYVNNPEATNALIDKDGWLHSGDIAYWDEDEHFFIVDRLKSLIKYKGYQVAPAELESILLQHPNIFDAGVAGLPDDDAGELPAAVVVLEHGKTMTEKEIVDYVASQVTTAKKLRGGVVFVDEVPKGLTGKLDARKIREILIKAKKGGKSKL
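Biochemical qHTS of compounds, final roughly 60 µM downward over six points, against 10 nM purified firefly luciferase using Km concentrations of substrates (10 uM D-luciferin, 10 uM ATP) in Tris acetate pH 7.5 buffer; luminescence output.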
ELG1 DNA repair = inhibitors of ELG1-dependent DNA repair in HEK293T cells. HEK293T ELG1-luciferase reporter, luminescence, 16 h; DNA damage induced by 5-fluorouridine. Potency, µM (top dose mostly 46.1 µM), most hits filed as inhibitors. 2.3% of 330,000 active; note: nearly all actives have a fitted effect of over 55% in size
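Step one: seed 2,000 cells per well. Step two: pin-transfer compound or DMSO alongside 5-fluorouridine. Step three: incubate 16 hr, 37 °C, 5% CO2. Step four: add ONE-Glo, wait 30 min, read luminescence.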
NPC1 promoter act = NPC1 promoter activation; Huh7 NPC1 promoter luciferase reporter, 24 h; Potency, µM (series often up to 9.22 µM), usual class: activators; 2.4% of 320,000 active; AID 485313; note: nearly all actives have a fitted effect of over 60% in size
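Compounds in DMSO were transferred onto Huh7 NPC1-luciferase reporter cells pre-incubated 2 h; after 24 h at 37 °C, Amplite reagent was dispensed and luminescence recorded 10 min later.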
SMN2 splice enh = SMN2 splice variant enhancement | AID 1458 | 2.8% of 210,000 active | Potency, µM (top dose mostly 46.1 µM), most hits filed as activators | HEK293 SMN2-luciferase splicing reporter, luminescence, 30-36 h; note: nearly all actives have a fitted effect of over 55% in size
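HEK293 cells carry an SMN2 minigene-luciferase reporter in which exon 7 inclusion puts luciferase in frame. Cells were seeded at 2000 cells/well, attached for 10-12 hours, then exposed to compounds for 30-36 hours at 37C before ONE-Glo luminescence.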
ELG1 genotoxic = inducers of genotoxicity in HEK293T ELG1-luciferase cells. 1.3% of 330,000 active. HEK293T ELG1-luciferase reporter, luminescence, 16 h. AID 504466. Potency, µM (highest dose often 46 µM), actives largely listed as activators; note: nearly all actives have a fitted effect of over 60% in size
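Genotoxicity was scored as increased ELG1-luciferase reporter signal, measured by ONE-Glo luminescence (30 min, room temperature). Compound or vehicle exposure of the HEK293T reporter cells lasted 16 hr at 37°C.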
Of the large screens only hits and unclear results are named; the others gave an inactive call. An excerpt weighted towards active compounds, which were near 9.2% of everything screened. Calls come from the whole dose curve; as a rule, active = well fitted curve in the direction sought with a large enough effect; inconclusive = small, poorly fitted or top-dose-only effect, or another doubt; inactive = no such curve, though single readings can be large; an effect the other way counts as inactive or inconclusive.

COc1cc(/C=N/NS(=O)(=O)c2ccc(C)cc2)ccc1OCc1ccc(C(=O)O)cc1	Rab9 promoter act 4.5µM, FLuc modulator 0.024µM, ELG1 DNA repair inconclusive, NPC1 promoter act 0.79µM, ELG1 genotoxic inconclusive (no result: SMN2 splice enh)
Cc1ccc(C2CC(C(F)(F)F)n3ncc(C(N)=O)c3N2)cc1 (configuration not stated)	none
O=C(/C=C/Nc1cccc(F)c1)c1ccco1	Rab9 promoter act 2.5µM, FLuc modulator 2.1µM, ELG1 DNA repair inconclusive, NPC1 promoter act inconclusive, SMN2 splice enh 13µM, ELG1 genotoxic 3.2µM
O=C(Nc1nnc(S(=O)(=O)N2CCCCC2)s1)c1ccc(Cl)cc1	none (no result: SMN2 splice enh)
CC(=O)Nc1ccc(S(=O)(=O)N(C)CC(=O)NNc2c(F)c(F)cc(F)c2F)cc1	none (no result: Rab9 promoter act, FLuc modulator, NPC1 promoter act, SMN2 splice enh)
c1ccc(C2=NN(c3ccccc3)CC2)cc1	Rab9 promoter act 3.5µM, FLuc modulator 3.4µM, ELG1 DNA repair inconclusive, NPC1 promoter act 2.8µM, ELG1 genotoxic inconclusive (no result: SMN2 splice enh)
COc1ccc(NC(=O)c2ccc(Cl)c(NC(=O)c3ccncc3)c2)cc1	FLuc modulator inconclusive (no result: SMN2 splice enh)
O=C(CN1CCc2ccccc21)Nc1ccc2c(c1)OCCCO2	Rab9 promoter act inconclusive, FLuc modulator 12µM, ELG1 DNA repair inconclusive, NPC1 promoter act inconclusive, ELG1 genotoxic inconclusive (no result: SMN2 splice enh)
CC(C(=O)NC1C=CS(=O)(=O)C1)N1C(=O)/C(=C/c2cccc(Cl)c2)SC1=S (configuration not stated)	FLuc modulator 15µM (no result: SMN2 splice enh)
OCc1ccccc1OCCOc1ccc(Cl)c2cccnc12	FLuc modulator 19µM, ELG1 DNA repair inconclusive, ELG1 genotoxic inconclusive
CCOc1cccc(/C=N/NC(=O)c2ccc3c(c2)OCCO3)c1O	FLuc modulator 2.4µM, ELG1 DNA repair inconclusive, ELG1 genotoxic inconclusive (no result: SMN2 splice enh)
N#C/C(=C\c1cccc(Cl)c1)C(=O)c1ccccc1	FLuc modulator inconclusive (no result: SMN2 splice enh)
COCCNC(=O)c1ccc2c3n(nc2c1)-c1ccc(Cl)cc1CO3	Rab9 promoter act 3.5µM, FLuc modulator 8.5µM, ELG1 DNA repair inconclusive, NPC1 promoter act 1.4µM, ELG1 genotoxic inconclusive (no result: SMN2 splice enh)
COc1cccc(/C=N/NC(=O)CNC(=O)c2ccc3c(c2)OCCO3)c1O	ELG1 DNA repair inconclusive
COc1nc(C)ccc1-c1noc(-c2ccncc2)n1	Rab9 promoter act inconclusive, FLuc modulator 13.5µM, ELG1 DNA repair inconclusive, NPC1 promoter act inconclusive, SMN2 splice enh 14.1µM, ELG1 genotoxic inconclusive
COc1ccc2oc(C(=O)Nc3ccc(N4CCOCC4)cc3)c(C)c2c1	FLuc modulator 6.7µM, ELG1 DNA repair inconclusive (no result: SMN2 splice enh)
O=C(CSc1nc2ccccc2nc1N1CCCCC1)Nc1ccc(F)cc1	ELG1 DNA repair inconclusive (no result: SMN2 splice enh)
O=C(C1CCC1)N1CCc2cc(S(=O)(=O)N3CCN(c4ccccc4)CC3)ccc21	none (no result: Rab9 promoter act, ELG1 DNA repair, NPC1 promoter act, ELG1 genotoxic)
COc1cc(/C=C(\C#N)c2nc3ccc(C)cc3[nH]2)cc([N+](=O)[O-])c1O	Rab9 promoter act inconclusive, FLuc modulator 3.8µM, ELG1 DNA repair inconclusive, SMN2 splice enh inconclusive, ELG1 genotoxic inconclusive
COc1ccccc1C(=O)Nc1cccc(SC)c1	FLuc modulator 17µM, ELG1 DNA repair inconclusive, ELG1 genotoxic inconclusive
COCCCn1[nH]c2c3c(ccc2c1=O)C(=O)c1ccccc1C3=O	FLuc modulator inconclusive, ELG1 DNA repair 26µM
CCOC(=O)c1cc2c(N)c(C(=O)c3ccc(Br)cc3)sc2[nH]c1=O	none
COc1ccc(F)cc1S(=O)(=O)Nc1cccc(-c2ccc(N3CCC(C)CC3)nn2)c1	FLuc modulator 5.36µM (no result: Rab9 promoter act, ELG1 DNA repair, NPC1 promoter act, SMN2 splice enh, ELG1 genotoxic)
CC(C)(C)c1ccc(/C=C/C(=O)Nc2nncs2)cc1	Rab9 promoter act 0.708µM, FLuc modulator 0.953µM, ELG1 DNA repair inconclusive, NPC1 promoter act 0.794µM, SMN2 splice enh inconclusive, ELG1 genotoxic 2.59µM
O=C(Nc1ccccc1C(F)(F)F)c1noc2c1CCCCC2	FLuc modulator 2.69µM, SMN2 splice enh 11.2µM (no result: Rab9 promoter act, ELG1 DNA repair, NPC1 promoter act, ELG1 genotoxic)
CCc1ccc2nc(Nc3nc(COC)cc(=O)[nH]3)nc(C)c2c1	none
CC(=O)N1CCCN(Cc2cn(-c3ccc(C)cc3)nc2-c2ccc(F)cc2)CC1	FLuc modulator inconclusive (no result: SMN2 splice enh)
CC(=O)Oc1cc(C(=O)OCC(=O)N2CCc3ccccc3C2)cc(OC(C)=O)c1OC(C)=O	ELG1 DNA repair inconclusive (no result: Rab9 promoter act, FLuc modulator, NPC1 promoter act, SMN2 splice enh)
COc1ccc(NC(=O)C(C)N2c3cccc4cccc(c34)S2(=O)=O)cc1OC (configuration not stated)	ELG1 DNA repair 7.31µM
COc1cc(NC(=O)c2cc3sccc3n2C)cc(OC)c1	FLuc modulator 8.5µM, ELG1 DNA repair inconclusive, SMN2 splice enh 13µM, ELG1 genotoxic 5.8µM
NC(=O)c1ccsc1NC(=O)CSc1ccccc1F	Rab9 promoter act inconclusive, FLuc modulator 21µM, ELG1 DNA repair inconclusive, NPC1 promoter act inconclusive, SMN2 splice enh inconclusive, ELG1 genotoxic 10µM
